Where a name gives a salt, the structure may show the parent alone. ± gives the uncertainty stated by the source.
How the values were obtained:
FLX1 = test: cell viability z-score within plate (CellTiter-Glo), mean of 3 biological replicates; higher = higher viability relative to plate (less growth inhibition); conditions: 2 µM; time (hr): 120
Method: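 FLX1 fibrolamellar carcinoma cells (DNAJB1-PRKACA fusion), 600 cells/well in 384-well plates, treated with a Selleck kinase inhibitor library (L1200) at 2 uM for 5 days (120 hr); viability by CellTiter-Glo. A z-score was computed within each plate and averaged over three biological replicates.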

[1] = tested on: FLX1 + dox-induced PRKAR1A G325D; test: difference in log2 fold change of viability vs plate median (dox-induced PRKAR1A G325D minus uninduced); higher = compound less effective when PKA is inhibited; conditions: concentration: not stated (2 or 5 uM); 5 days
Method: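 For each plate a log2 fold change vs the plate median was derived, and the values without dox were subtracted from those with dox, averaged over three biological replicates.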

Cc1ccc(S(=O)(=O)/C=C/C#N)cc1
cell viability z-score within plate (FLX1): 0.177 ± 0.63 | difference in log2 fold change of viability [1]: -0.118

Cc1ccc(Nc2nccc(N(C)c3ccc4c(C)n(C)nc4c3)n2)cc1S(N)(=O)=O [Pazopanib]
cell viability z-score within plate (FLX1): -0.34 ± 0.86 | difference in log2 fold change of viability [1]: 0.0453

CN1CCN(Cc2ccc(-c3cnc4[nH]cc(-c5ccc6[nH]ccc6c5)c4c3)cc2)CC1
cell viability z-score within plate (FLX1): -0.36 ± 0.19 | difference in log2 fold change of viability [1]: -0.00541

NC1(c2ccc(-c3nc4ccn5c(=O)[nH]nc5c4cc3-c3ccccc3)cc2)CCC1
cell viability z-score within plate (FLX1): -0.0746 ± 0.54 | difference in log2 fold change of viability [1]: 0.0391

COc1cc(OC)c(/C=C/S(=O)(=O)Cc2ccc(OC)c(NCC(=O)O)c2)c(OC)c1
cell viability z-score within plate (FLX1): 0.00703 ± 0.25 | difference in log2 fold change of viability [1]: 0.2

Cc1cc(Nc2cc(CN3CCOCC3)c3nc(C)c(Cc4ccc(Cl)cc4F)n3n2)n[nH]1
cell viability z-score within plate (FLX1): 0.049 ± 0.54 | difference in log2 fold change of viability [1]: -1.14

CCN(CC)CCCCNc1ncc2cc(-c3cc(OC)cc(OC)c3)c(NC(=O)NC(C)(C)C)nc2n1
cell viability z-score within plate (FLX1): -0.321 ± 0.21 | difference in log2 fold change of viability [1]: -0.527

Cc1ccc(NC(=O)c2ccc(CN3CCN(C)CC3)cc2)cc1Nc1nccc(-c2cccnc2)n1 [Imatinib Mesylate (STI571)]
cell viability z-score within plate (FLX1): -1.25 ± 0.88 | difference in log2 fold change of viability [1]: 0.343

COc1cc2ncnc(Nc3ccc(O)c(Br)c3)c2cc1OC
cell viability z-score within plate (FLX1): 0.753 ± 0.38 | difference in log2 fold change of viability [1]: -0.279

Nc1ccc(-c2ccc3ncc4ccc(=O)n(-c5cccc(C(F)(F)F)c5)c4c3c2)cn1 [Torin 2]
cell viability z-score within plate (FLX1): 0.796 ± 0.29 | difference in log2 fold change of viability [1]: 0.605

Cc1cc2c(F)c(Oc3ncnn4cc(OC[C@@H](C)O)c(C)c34)ccc2[nH]1
cell viability z-score within plate (FLX1): -1.45 ± 0.81 | difference in log2 fold change of viability [1]: 0.515

Cn1cc(-c2ccc3ncc(Cc4ccc5ncccc5c4)n3n2)cn1
cell viability z-score within plate (FLX1): 0.137 ± 0.93 | difference in log2 fold change of viability [1]: -0.0241

CCCCOc1c(C(=O)c2c(F)cc(C)cc2F)c[nH]c2nncc1-2
cell viability z-score within plate (FLX1): -0.865 ± 0.43 | difference in log2 fold change of viability [1]: 0.486

N#Cc1ccc2[nH]c(O)c(-c3ccc(CN4CCOCC4)cn3)c2c1
cell viability z-score within plate (FLX1): 0.226 ± 0.62 | difference in log2 fold change of viability [1]: 0.199

COC(=O)Nc1ccc(-c2nc(N3CCOCC3)c3cnn(C4CCN(C(=O)OC)CC4)c3n2)cc1
cell viability z-score within plate (FLX1): 0.411 ± 0.44 | difference in log2 fold change of viability [1]: 0.71

COc1cc(Nc2ncc(F)c(Nc3ccc4c(n3)NC(=O)C(C)(C)O4)n2)cc(OC)c1OC
cell viability z-score within plate (FLX1): 0.701 ± 0.4 | difference in log2 fold change of viability [1]: -0.353

O=C1NCCc2[nH]c(-c3ccncc3)cc21
cell viability z-score within plate (FLX1): 0.309 ± 0.59 | difference in log2 fold change of viability [1]: 0.179

Cc1csc(-c2nnc(Nc3ccc(Oc4ncccc4-c4ccnc(N)n4)cc3)c3ccccc23)c1
cell viability z-score within plate (FLX1): -0.507 ± 1.2 | difference in log2 fold change of viability [1]: 0.188

Cn1c(Nc2ccc(C(F)(F)F)cc2)nc2cc(Oc3ccnc(-c4ncc(C(F)(F)F)[nH]4)c3)ccc21
cell viability z-score within plate (FLX1): 0.193 ± 0.26 | difference in log2 fold change of viability [1]: -0.588

Nc1cc(C(F)(F)F)c(-c2cc(N3CCOCC3)nc(N3CCOCC3)n2)cn1 [Buparlisib (BKM120, NVP-BKM120)]
cell viability z-score within plate (FLX1): -0.0175 ± 0.38 | difference in log2 fold change of viability [1]: 0.841

Cc1cc(NC(=O)c2cccc(NC(=O)/C=C/CN(C)C)c2)ccc1Nc1nccc(-c2cccnc2)n1
cell viability z-score within plate (FLX1): 0.657 ± 0.22 | difference in log2 fold change of viability [1]: -0.217

c1cncc(CN2CCC(n3ncc4c(N5CCOCC5)nc(-c5ccc6[nH]ccc6c5)nc43)CC2)c1
cell viability z-score within plate (FLX1): 0.437 ± 0.062 | difference in log2 fold change of viability [1]: -1.08

CCN(CC)CCNC(=O)c1c(C)[nH]c(/C=C2\C(=O)Nc3ccc(F)cc32)c1C [Sunitinib Malate]
cell viability z-score within plate (FLX1): -0.049 ± 0.26 | difference in log2 fold change of viability [1]: -0.043

O=C(NC1CCNCC1)c1n[nH]cc1NC(=O)c1c(Cl)cccc1Cl
cell viability z-score within plate (FLX1): -0.72 ± 0.28 | difference in log2 fold change of viability [1]: 0.272

Fc1cc(-c2cccc3ncc(-c4cnn(C5CCNCC5)c4)nc23)cc(F)c1CN1CCOCC1
cell viability z-score within plate (FLX1): -1.08 ± 1.1 | difference in log2 fold change of viability [1]: 0.246

N#CC[C@H](C1CCCC1)n1cc(-c2ncnc3[nH]ccc23)cn1
cell viability z-score within plate (FLX1): 0.242 ± 0.22 | difference in log2 fold change of viability [1]: 0.145

NC(=O)Nc1cc(-c2cccc(F)c2)sc1C(=O)N[C@H]1CCCNC1
cell viability z-score within plate (FLX1): 0.408 ± 0.47 | difference in log2 fold change of viability [1]: -0.12

COc1ncc(-c2ccc3nccc(-c4ccnnc4)c3c2)cc1NS(=O)(=O)c1ccc(F)cc1F
cell viability z-score within plate (FLX1): 0.539 ± 0.32 | difference in log2 fold change of viability [1]: 0.179

CC[C@@H]1C(=O)N(C)c2cnc(Nc3ccc(C(=O)NC4CCN(C)CC4)cc3OC)nc2N1C1CCCC1
cell viability z-score within plate (FLX1): -1.49 ± 0.57 | difference in log2 fold change of viability [1]: 0.0323

Cc1[nH]nc2ccc(-c3cncc(OC[C@@H](N)Cc4ccccc4)c3)cc12
cell viability z-score within plate (FLX1): 0.657 ± 0.13 | difference in log2 fold change of viability [1]: 0.18

CO[C@@H](C(=O)N1Cc2[nH]nc(NC(=O)c3ccc(N4CCN(C)CC4)cc3)c2C1)c1ccccc1
cell viability z-score within plate (FLX1): 0.348 ± 0.073 | difference in log2 fold change of viability [1]: 0.428

CC(C)(C)NS(=O)(=O)c1cncc(-c2cc(F)c3nc(N)nn3c2)c1
cell viability z-score within plate (FLX1): 0.16 ± 0.77 | difference in log2 fold change of viability [1]: -0.0394

CCOc1ccn(-c2ccc(F)cc2)c(=O)c1C(=O)Nc1ccc(Oc2ccnc(N)c2Cl)c(F)c1
cell viability z-score within plate (FLX1): -0.36 ± 1.2 | difference in log2 fold change of viability [1]: 0.114

COc1cc(N2CCC(N(C)C)CC2)ccc1Nc1ncc(Cl)c(Nc2ccccc2P(C)(C)=O)n1
cell viability z-score within plate (FLX1): 0.0333 ± 0.4 | difference in log2 fold change of viability [1]: -1.41

N#C/C(=C\c1ccc(O)c(O)c1)C(=O)NCc1ccccc1 [AG-490 (Tyrphostin B42)]
cell viability z-score within plate (FLX1): -0.668 ± 1.4 | difference in log2 fold change of viability [1]: -0.0065

CC(=O)Nc1nc(C)c(-c2ccc(Cl)c(S(=O)(=O)NCCO)c2)s1
cell viability z-score within plate (FLX1): -0.0789 ± 0.1 | difference in log2 fold change of viability [1]: 1.62

CCOC(=O)c1cnc2ccc(-c3cncc(NS(=O)(=O)c4ccccc4)c3)cn12
cell viability z-score within plate (FLX1): 0.507 ± 0.62 | difference in log2 fold change of viability [1]: 0.663

Reference: the supplement of paper PMC9925115
